Experimental data published in PubChem BioAssay AID1851 (National Center for Advancing Translational Sciences (NCATS), 2009).
Values joined by “and” are separate entries in the source; they are usually repeats but may differ in a detail not shown here. Identical values can stand only once. In all, about 16,000 compounds went through this assay and about 5,800 (36%) were called active. Roughly 23% stayed inconclusive and do not appear here. Calls follow the shape of the dose curve; as a rule, active = well fitted curve in the direction sought with a large enough effect; inconclusive = small, poorly fitted or top-dose-only effect, or effect the other way; inactive = no such curve, though single readings can be large or run the other way. This is one part of the list. Some compounds were tested as several samples or in several runs, with calls that do not always agree.

target: Cytochrome P450 2C19 (Homo sapiens) (UniProt P33261); assay: Cytochrome panel assay with activity outcomes; settings: recombinant CYP, pro-luciferin dealkylation, luminescence, p450-cyp2c19; series mostly up to 57.1 µM
Sequence (P33261 whole entry, looked up): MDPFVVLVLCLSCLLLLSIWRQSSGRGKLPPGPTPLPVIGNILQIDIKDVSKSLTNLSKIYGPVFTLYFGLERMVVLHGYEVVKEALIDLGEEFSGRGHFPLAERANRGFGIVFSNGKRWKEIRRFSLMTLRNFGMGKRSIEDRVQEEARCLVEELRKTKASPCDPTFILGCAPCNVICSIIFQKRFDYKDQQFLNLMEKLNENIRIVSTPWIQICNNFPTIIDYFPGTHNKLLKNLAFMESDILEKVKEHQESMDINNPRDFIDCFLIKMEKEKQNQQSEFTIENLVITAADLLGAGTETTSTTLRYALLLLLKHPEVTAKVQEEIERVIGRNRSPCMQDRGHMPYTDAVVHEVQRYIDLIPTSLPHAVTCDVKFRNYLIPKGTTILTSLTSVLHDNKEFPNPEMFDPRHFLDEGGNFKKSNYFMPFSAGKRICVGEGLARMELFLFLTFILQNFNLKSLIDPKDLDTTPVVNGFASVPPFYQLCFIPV
Description: The P450 gene superfamily is involved in the metabolism and clearance of xenobiotics. This assay used various human CYP P450 isozymes to measure the dealkylation of various pro-luciferin substrates to luciferin. The luciferin is then measured by luminescence after the addition of a luciferase detection reagent. Pro-luciferin substrate concentration in the assay was equal to its KM for its CYP P450 isozyme. Inhibitors and some substrates limit the production of luciferin, and decrease measured luminescence.
NCGC Assay Protocol Summary:
1, Reagent, 2 uL, Isozyme and Pro-Luciferin
2, Library compounds, 23 nl, 40 uM to 0.24 nM dilution series
3, Controls, 23 nl, Isozyme specific inhibitor
4, Reagent, 2 uL, NADPH regeneration solution
5, Incubation time, 60 min, Isozyme specific temperature
6, Reagent, 4ul, Detection reagent
7, Incubation time, 20 min, Isozyme specific temperature
8, Detection, 1 sec, ViewLux luminescent read
The luciferase-based P450-GloTM Screening Systems were obtained from Promega (Madison, WI) for CYP 1A2 (V9770), CYP 2C9 (V9790), CYP2 C19 (V9880), CYP 2D6 (V9890), and CYP 3A4 Luciferin-PPXE (V9910) and were adapted for 1,536-well microplates and an automated protocol. The control compounds furafylline for 1A2 (F124), sulfaphenazole for CYP 2C9 (S0758), ketoconazole for CYP 2C19 (K1003), quinidine for 2D6 (Q3625), and ketoconazole for 3A4 (K1003) were purchased from Sigma Aldrich (St. Louis, MO). Recombinant P450 enzymes were obtained from baculovirus constructs expressed in insect cells (BD/Gentest).
Medium-binding white solid Kalypsys plates used. Mixtures kept on ice. 1A2: 10 nM 1A2, 100 uM Luc-ME, 100 mM KPO4; 2C9: 10 nM 2C9, 100 uM Luc-H, 25 mM KPO4; 2C19: 5 nM 2C19, 10 uM Luc-H EGE, 50 mM KPO4; 2D6: 5 nM 2D6, 30 uM Luc-ME EGE, 100 mM KPO4; 3A4: 10 nM, 25 uM Luc-PPXE. All amounts are reflected in their final concentration, working concentration is 2x.
NADPH regeneration solution: 1.3 mM NADP+, 3.3 mM glucose-6-phosphate, 3.3 mM MgCl2, 0.4 U/mL glucose-6-phosphate dehydrogenase for all isozymes, 200 mM KPO4 for 3A4. Mixture prepared at RT but kept on ice during automated run.
RT incubation in auxilliary plate hotel for 1A2, 2D6, and 3A4; 37C for 2C9 and 2C19.
Keywords: P450, CYP1A2, CYP2C19, CYP2C9, CYP2D6, CYP3A4, Luciferase, MLSMR, MLSCN, NIH Roadmap, qHTS, NCGC
% is scaled to controls: 0 for no effect and ±100 for the full control effect.

Structure (SMILES) | activity, negative = inhibition | AC50
CC(C)CCC1(CCN)C(=O)NC(=O)NC1=O | 5.97% [at 11.4 µM] (inactive) | –
COC(=O)[C@@H]1[C@@H](O)[C@@]2(O)c3c(OC)cc(OC)cc3O[C@@]2(c2ccc(OC)cc2)[C@H]1c1ccccc1 | 8.06% [at 11.4 µM] (inactive) | –
CN1CCC2(CC1)CCN(C(=O)Oc1ccccc1)CC2 | – | inactive
Nc1nc(N)c(Cn2ccnc2)c(=O)[nH]1 | 32.7% [at 11.4 µM] (inactive) | –
CCOP(=O)(OCC)C(NC(=O)C(Cl)Cl)C(Cl)(Cl)Cl (configuration not stated) | – | 10 µM (active)
NS(=O)(=O)c1ccc(-c2ccc([As](=O)(O)O)cc2)cc1 | 24.2% [at 11.4 µM] (inactive) | –
CC(C)N[C@@H](C)Cc1ccc(I)cc1 | – | inactive
C[N+]1([O-])[C@@H]2CC[C@H]1CC(OC(=O)[C@@H](CO)c1ccccc1)C2 (some centres not stated) | – | inactive
O=c1cc(-c2ccc(O)c(O)c2)oc2cc(O)cc(O)c12 | – | inactive
CN(CCC(=O)O)C1=Nc2ccc(Cl)cc2C(c2ccccc2)=[N+]([O-])C1 | -1.35% [at 11.4 µM] (inactive) | –
CCCCc1ccc(C(=O)O)nc1 | – | inactive
Cc1cc(C(C)(C)C)cc(C)c1CC1=NCCN1 | – | inactive
CN1CCc2cc3c(cc2[C@@H]1[C@@H]1OC(=O)c2c1ccc1c2OCO1)OCO3 | – | 0.0501 µM (active)
C[C@@H](Cc1cccc(C(F)(F)F)c1)NCCCc1ccccc1 | – | 1.26 µM (active)
CCN1C[C@@]2(COC)CC[C@H](OC)[C@]34[C@@H]1[C@]1(OCO[C@@]15C[C@@H](OC)C1C[C@H]3[C@H]5[C@@H]1OC)[C@H](O)[C@@H]24 | – | inactive
O=c1[nH]cnc2[nH]cc(CN3CCCCC3)c12 | 39.9% [at 11.4 µM] (inactive) | –
NCCCN1CCN(c2ccccc2)CC1 | 2.32% [at 11.4 µM] (inactive) | –
CC[C@@]1(O)C(=O)OCc2c1cc1n(c2=O)Cc2cc3ccccc3nc2-1 | – | inactive and 20 µM (active)
COc1cc2c(cc1O)C[C@H]1c3c(cc(O)c(OC)c3-2)CCN1C | – | inactive

Structure (SMILES) | activity, negative = inhibition | AC50
C[C@]12CC[C@H]3c4ccc(O)cc4CC[C@@H]3[C@H]1CC[C@@H]2OP(=O)(O)O | 34.7% [at 11.4 µM] (inactive) | –
CN1CC[C@@]2(CCCN(C(=O)c3ccncc3)C2)C1 | – | inactive
C[C@]12CC[C@H]3c4ccc(O)cc4CC[C@@H]3[C@H]1CC[C@@H]2OC(=O)CCc1ccccc1 | -66% [at 11.4 µM] (inactive) | –
CN(C)[C@@H]1C(=O)C(C(N)=O)=C(O)[C@]2(O)C(=O)C3=C(O)c4c(O)cccc4[C@@](C)(O)[C@H]3[C@H](O)[C@@H]12 | – | inactive
O=C(Nc1cccc(F)c1)N1CC2(CCNCC2)C1 | – | inactive
CC[C@]1([C@H]2O[C@@H]([C@@H]3O[C@](O)(CO)[C@@H](C)C[C@H]3C)C[C@H]2C)CC[C@@H]([C@]2(C)CC[C@@]3(C[C@@H](O)[C@@H](C)[C@@H]([C@H](C)[C@H](OC)[C@H](C)C(=O)O)O3)O2)O1 | – | inactive
O=C(O)[C@H]1[O][Sb][O][C@@H](C(=O)O)C1O (some centres not stated) | 15.3% [at 11.4 µM] (inactive) | –
O=C(c1ccccc1F)c1cn(CC(=O)N2CCOCC2)c2ccccc12 | – | 10 µM (active)
COc1cc2c(c(OC)c1OC)-c1ccc(O)c(=O)cc1[C@H](N)CC2 | – | inactive
Oc1ccc2c3c1O[C@H]1c4c(c5ccccc5n4Cc4ccccc4)C[C@]4(O)[C@H](C2)N(CC2CC2)CC[C@@]314 | – | inactive
C[C@@H]1O[C@@H](O[C@H]2C[C@@H](O)[C@]3(CO)[C@@H]4[C@@H](O)C[C@]5(C)[C@H]([C@@H]6COC(=O)C6)CC[C@@]5(O)[C@H]4CC[C@@]3(O)C2)[C@H](O)[C@H](O)[C@@H]1O | – | inactive
O=C1c2ccccc2-c2cc([N+](=O)[O-])c([N+](=O)[O-])cc21 | – | 0.398 µM (active)
CC1(C)N(O)C(c2ccc(C(=O)O)cc2)=[N+]([O-])C1(C)C | – | inactive
CN(C)[C@H]1C(=O)C(C(N)=O)=C(O)[C@]2(O)C(=O)C3=C(O)c4c(O)cccc4[C@@](C)(O)[C@H]3C[C@@H]12 | 20.2% [at 25.6 µM] (inactive) | –
CC(C)CN1CCC2(CC1)CCN(C(=O)Oc1ccccc1)CC2 | – | inactive
CC(C)(C)NC[C@H](O)c1ccccc1Cl | – | inactive
Clc1cccc(N2CCNCC2)c1 | – | inactive
C=CCN1C[C@H](C)N([C@H](c2ccc(C(=O)N(CC)CC)cc2)c2cccc(OC)c2)C[C@H]1C | – | inactive
CCc1cc2c(nc1CC)CCN(CC/C(C)=N/OC)C2 | 6.29% [at 11.4 µM] (inactive) | –

Structure (SMILES) | activity, negative = inhibition | AC50
CCOC(=O)C1Cc2c([nH]c3ccccc23)CN1 (configuration not stated) | – | 1.58 µM (active)
Cc1nc2sccc2c(=O)n1-c1ccccc1Cl | – | 2.82 µM (active)
C[C@](N)(CCP(=O)(O)O)C(=O)O | – | inactive
NC[C@@H](O)CSP(=O)(O)O | 8.63% [at 11.4 µM] (inactive) | –
O=c1c2ccccc2c2ccccc2c(=O)n1-c1cc2c3ccccc3ccc2c2ccccc12 | – | 0.158 µM (active)
O=c1ccc2[nH]cc(C3=CCNCC3)c2[nH]1 | – | 0.126 µM (active)
CC(C)CN1CCCC2(CCN(C(=O)c3ccncc3)CC2)C1 | – | inactive
NCCSC(c1ccccc1)c1ccccc1 | – | 1.26 µM (active)
CCC1=C(C[C@H]2NCCc3cc(OC)c(OC)cc32)C[C@H]2c3ccccc3CCN2C1 | -4.76% [at 11.4 µM] (inactive) | –
COCCn1c(SCc2nc3sc(C(=O)OC)c(C)c3c(=O)[nH]2)nc2ccccc21 | – | 0.708 µM (active)
N[C@H](CCl)C(=O)O | – | inactive
CC[C@@H]1CN2CCc3cc(OC)c(OC)cc3[C@H]2C[C@@H]1C[C@@H]1NCCc2cc(O)c(OC)cc21 | – | inactive
N=C1c2ccccc2CN1NC(=O)c1ccc(Cl)cc1 | – | inactive
O=C(NCCN1CCN(C(=O)C(c2ccccc2)c2ccccc2)CC1)C(=O)Nc1ccccc1 | – | 25.1 µM (active)
CC(C)CN1CC[C@@]2(CCCN(C(=O)Oc3ccccc3)C2)C1 | – | inactive
[N-]=[N+]=NCC(=O)c1c[nH]c(=O)[nH]c1=O | 30.9% [at 11.4 µM] (inactive) | –
C=C1CC[C@H](O)C/C1=C/C=C1\CCC[C@]2(C)[C@H]1CC[C@H]2[C@@H](C)CCCC(C)C | – | inactive
N#CCCN | – | inactive
COc1ccc2[nH]c3c(c2c1)CCN=C3C | – | inactive
